The target of test [1] is human Retinoic Acid Receptor gamma (RARg), RARG (gene 5916) (UniProt P13631). Briefly: ATG_RARg_TRANS: Attagene TRANS-FACTORIAL HepG2 Assay for human Retinoic Acid Receptor gamma (RARg) (AID 2283009; active = hit-call score of the fitted dose curve at least 0.9, where 1 is the maximum). The procedure, abridged: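 HepG2, RARg-GAL4 TRANS system, 24 h exposure; reporter mRNA by RT-PCR + CE fluorescence; increase over DMSO.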
Test [2] addresses human RAR-related Orphan Receptor gamma (RORg), RORC (gene 6097) (UniProt P51449). As to the kind of experiment: ATG_RORg_TRANS: Attagene TRANS-FACTORIAL HepG2 Assay for human RAR-related Orphan Receptor gamma (RORg) (AID 2283011; active = hit-call score of the fitted dose curve at least 0.9, where 1 is the maximum). The gist of the method:
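Readout: reporter transcript induction (RT-PCR, fluorescent primer extension, capillary electrophoresis) after 24 h compound exposure of transiently transfected HepG2 cells carrying a RORg-Gal4 chimera and GAL4-UAS reporters; DMSO served as baseline, with increasing signal fitted.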

Test [3] concerns the target Retinoic acid receptor RXR-alpha (Homo sapiens) (UniProt P19793). As to the kind of experiment: ATG_RXRa_TRANS: Attagene TRANS-FACTORIAL HepG2 Assay for human Retinoid X Receptor alpha (RXRa) (AID 2283012; active = hit-call score of the fitted dose curve at least 0.9, where 1 is the maximum). The gist of the method: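 Cells (HepG2) carried transiently transfected GAL4-responsive reporter units. Following a 24 h chemical incubation, reporter mRNA induction was read via RT-PCR fragment analysis; DMSO served as negative control and baseline.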

In test [4] the target is human Retinoid X Receptor beta (RXRb), RXRB (gene 6257) (UniProt P28702). As to the kind of experiment: ATG_RXRb_TRANS: Attagene TRANS-FACTORIAL HepG2 Assay for human Retinoid X Receptor beta (RXRb) (AID 2283013; active = hit-call score of the fitted dose curve at least 0.9, where 1 is the maximum). The procedure, abridged: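 Multiplexed TRANS reporter assay in HepG2; 24 h dosing; reporter mRNA by RT-PCR/CE fluorescence; gain-of-signal relative to DMSO.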

Read-out in test [5]: E-selectin (Homo sapiens) (UniProt P16581)
As to the kind of experiment: BSK_3C_Eselectin: BioMAP Diversity Plus: 3C Assay for Eselectin Biomarker Activity (AID 2283015).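 As to outcome: cell surface E-selectin protein quantified by ELISA 24 h after dosing.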 To be noted: primary human endothelial cells (HUVEC); actives raise or lower the signal. The procedure, abridged: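 Primary human umbilical vein endothelial cells (3C system) were dosed with chemical and cell-surface E-selectin measured by ELISA 24 h later. Bidirectional curve fitting used DMSO as negative control and baseline.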

Read-out in test [6]: Interleukin-1 alpha (IL1a), IL1A (gene 3552)
Briefly: BSK_BE3C_IL1a: BioMAP Diversity Plus: BE3C Assay for Interleukin-1 alpha (IL1a) Biomarker Activity (AID 2283016). The note with it: primary human bronchial epithelial cells; actives raise or lower the signal. The gist of the method:
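Cultures of primary human bronchial epithelial cells receive test chemical. After 24 h, IL-1a is quantified by ELISA, while parallel wells are fixed in TCA and SRB-stained for total protein. Changes in either direction are fitted relative to DMSO.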

Read-out in test [7]: Monocyte Chemoattractant Protein-1 (MCP1), CCL2 (gene 6347)
As to the kind of experiment: BSK_3C_MCP1: BioMAP Diversity Plus: 3C Assay for Monocyte Chemoattractant Protein-1 (MCP1) Biomarker Activity (AID 2283017). The note with it: primary human endothelial cells (HUVEC); actives raise or lower the signal. The gist of the method:
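Primary human umbilical vein endothelial cells (3C system) were exposed to test chemical for 24 h, after which MCP-1 was quantified by ELISA. Activity was fitted bidirectionally against DMSO as negative control and baseline.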

Read-out in test [8]: Human Leukocyte Antigen - DR isotype (HLADR), HLA-DRA (gene 3122)
As to the kind of experiment: BSK_3C_HLADR: BioMAP Diversity Plus: 3C Assay for Human Leukocyte Antigen - DR isotype (HLADR) Biomarker Activity (AID 2283019). To be noted: primary human endothelial cells (HUVEC); actives raise or lower the signal. The gist of the method: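 Primary human umbilical vein endothelial cells (3C system) were dosed with compound and cell-surface HLA-DR was quantified by ELISA at 24 h. Activity was fitted bidirectionally against DMSO as negative control and baseline.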

Read-out in test [9]: Interleukin-8 (IL8), CXCL8 (gene 3576)
As to the kind of experiment: BSK_3C_IL8: BioMAP Diversity Plus: 3C Assay for Interleukin-8 (IL8) Biomarker Activity (AID 2283020). The note with it: primary human endothelial cells (HUVEC); actives raise or lower the signal. The gist of the method: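 Human vascular endothelial cells (umbilical vein) in the 3C system; IL-8 level detected by ELISA at 24 h post-dose, with DMSO as baseline.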

Read-out in test [10]: Monokine induced gamma interferon (MIG), CXCL9 (gene 4283)
Briefly: BSK_3C_MIG: BioMAP Diversity Plus: 3C Assay for Monokine induced gamma interferon (MIG) Biomarker Activity (AID 2283021).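 As to AC50: MIG protein level measured by immunoassay in the treated endothelial cultures.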 To be noted: primary human endothelial cells (HUVEC); actives raise or lower the signal. The gist of the method: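 After 24 h of treatment, human umbilical vein endothelial cultures (3C system) had their MIG biomarker level determined by ELISA, with DMSO serving as negative control.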

For test [11], the target named is human Vitamin D Receptor (VDR), VDR (gene 7421) (UniProt P11473). Briefly: ATG_VDR_TRANS: Attagene TRANS-FACTORIAL HepG2 Assay for human Vitamin D Receptor (VDR) (AID 2283022; active = hit-call score of the fitted dose curve at least 0.9, where 1 is the maximum). The gist of the method: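 HepG2 cells were transiently transfected with multiple GAL4-UAS reporter units, so signal reflects exogenous chimeric receptor-Gal4 activity. After 24 h compound exposure, reporter mRNA was measured by RT-PCR, fluorescent labelling and capillary electrophoresis, fitted for gain of signal versus DMSO.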

Test [12] in a line: BSK_3C_SRB: Viability Assessment in the BioMAP Diversity Plus: 3C Assay (AID 2283023).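 Also: fitted both ways against DMSO so a hit may be signal rise or drop.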 To be noted: primary human endothelial cells (HUVEC). The procedure, abridged:
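Primary human umbilical vein endothelial cells in the 3C system were read 24 h after compound dosing. Total protein was stained with 0.1% sulforhodamine B after 10% TCA fixation and read at 560 nm, with bidirectional fitting against DMSO as baseline.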

Read-out in test [13]: Matrix Metallopeptidase 1 (MMP1), MMP1 (gene 4312)
As to the kind of experiment: BSK_BE3C_MMP1: BioMAP Diversity Plus: BE3C Assay for Matrix Metallopeptidase 1 (MMP1) Biomarker Activity (AID 2283024). The note with it: primary human bronchial epithelial cells; actives raise or lower the signal. The gist of the method: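 Dose cells, wait 24 h, run MMP1 ELISA; cells are human bronchial epithelial primaries. Both increases and decreases relative to DMSO counted.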

Test [14] can be described thus: BSK_3C_Vis: BioMAP Diversity Plus: 3C Assay for Morphology Visualization (AID 2283025).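 Also: fitted both ways so gain or loss versus DMSO counts.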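 As to AC50: light microscopy image of cell morphology used as background control.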 The note with it: primary human endothelial cells (HUVEC). The gist of the method:
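Endothelial cells from human umbilical vein were treated with test chemicals for 24 h and inspected by light microscopy for changes in cell conformation.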

Read-out in test [15]: Pselectin, SELP (gene 6403)
Briefly: BSK_4H_Pselectin: BioMAP Diversity Plus: 4H Assay for Pselectin Biomarker Activity (AID 2283026). The note with it: primary human endothelial cells (HUVEC); actives raise or lower the signal. The procedure, abridged: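 Human vascular endothelium from umbilical vein; P-selectin measured by ELISA at 24 h post-dose, with cytotoxicity checked by sulforhodamine B total-protein staining in parallel cultures (0.1% SRB after 10% TCA fixation, read at 560 nm).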

The nature of test [16]: BSK_4H_SRB: Viability Assessment in the BioMAP Diversity Plus: 4H Assay (AID 2283027).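 Also: cells exposed to compound for 24 h before staining.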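 As to AC50: curves fitted both ways versus DMSO so AC50 may be loss or gain.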 The note with it: primary human endothelial cells (HUVEC). The procedure, abridged:
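Absorbance at 560 nm of SRB-stained total protein served as the viability read-out in confluent primary human umbilical vein endothelium 24 h after chemical treatment. Curves were fitted bidirectionally against DMSO as negative control.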

Test [17] is described as follows: BSK_BE3C_SRB: Viability Assessment in the BioMAP Diversity Plus: BE3C Assay (AID 2283028).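 As to AC50: fitted both ways so AC50 may mark signal gain or loss versus DMSO.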 The note with it: primary human bronchial epithelial cells. The procedure, abridged:
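Human primary bronchial epithelial cells were exposed to test chemicals for 24 h. Total protein in parallel cultures was then measured by staining with 0.1% sulforhodamine B after 10% TCA fixation, with absorbance read at 560 nm. Activity was fitted bidirectionally against DMSO.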

Read-out in test [18]: Thrombomodulin, THBD (gene 7056)
Briefly: BSK_3C_Thrombomodulin: BioMAP Diversity Plus: 3C Assay for Thrombomodulin Biomarker Activity (AID 2283029). The note with it: primary human endothelial cells (HUVEC); actives raise or lower the signal. The gist of the method:
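Thrombomodulin ELISA, human primary HUVEC, 24 h post-dose; data fitted in both directions relative to DMSO.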

Read-out in test [19]: Monocyte Chemoattractant Protein-1 (MCP1), CCL2 (gene 6347)
As to the kind of experiment: BSK_4H_MCP1: BioMAP Diversity Plus: 4H Assay for Monocyte Chemoattractant Protein-1 (MCP1) Biomarker Activity (AID 2283018). The note with it: primary human endothelial cells (HUVEC); actives raise or lower the signal. The gist of the method: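 Readout: MCP-1 ELISA on compound-treated HUVEC, sampled 24 h post-dosing. Baseline and negative control DMSO; bidirectional fit. Overt toxicity checked alongside by sulforhodamine B protein staining at time of biomarker measurement.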

Test [20] has as its target human Thyroid Receptor alpha (THRa1), THRA (gene 7067) (UniProt P10827). Briefly: ATG_THRa1_TRANS: Attagene TRANS-FACTORIAL HepG2 Assay for human Thyroid Receptor alpha (THRa1) (AID 2283014; active = hit-call score of the fitted dose curve at least 0.9, where 1 is the maximum). The gist of the method:
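HepG2 cells transiently transfected with multiplexed GAL4-UAS reporter units for exogenous chimeric THRa1-Gal4; reporter mRNA measured 24 h after dosing by RT-PCR, 6-FAM labelling, HpaI digestion and capillary electrophoresis. Gain-of-signal fitted versus DMSO baseline.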

“And” between values parts separate entries of the source, which are not always exact repeats. Identical values can stand only once. Results filed as inconclusive are left out. Where a structure was tested more than once in an assay, its records may differ in their call. The source made the active and inactive calls. The calls were made as follows, unless noted: active = hit-call score of the fitted dose curve at least 0.9, where 1 is the maximum; inactive = score below 0.9.

Chain of human Thyroid Receptor alpha (THRa1), THRA (gene 7067) (P10827 whole entry, looked up, the tested form may be a part): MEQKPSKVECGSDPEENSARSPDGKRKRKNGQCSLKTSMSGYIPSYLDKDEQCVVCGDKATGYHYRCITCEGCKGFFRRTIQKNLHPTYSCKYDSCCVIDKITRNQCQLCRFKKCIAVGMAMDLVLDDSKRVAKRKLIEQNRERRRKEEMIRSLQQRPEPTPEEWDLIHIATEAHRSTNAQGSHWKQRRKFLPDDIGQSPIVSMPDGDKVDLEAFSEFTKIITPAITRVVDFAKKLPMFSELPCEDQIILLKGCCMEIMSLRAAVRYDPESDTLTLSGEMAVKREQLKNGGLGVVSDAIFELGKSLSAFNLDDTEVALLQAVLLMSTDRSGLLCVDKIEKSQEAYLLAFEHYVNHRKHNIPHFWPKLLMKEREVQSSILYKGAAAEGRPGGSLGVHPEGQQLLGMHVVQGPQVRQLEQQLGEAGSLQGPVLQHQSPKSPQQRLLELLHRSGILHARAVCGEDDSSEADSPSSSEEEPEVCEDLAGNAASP
Chain of E-selectin (Homo sapiens) (P16581 whole entry, looked up): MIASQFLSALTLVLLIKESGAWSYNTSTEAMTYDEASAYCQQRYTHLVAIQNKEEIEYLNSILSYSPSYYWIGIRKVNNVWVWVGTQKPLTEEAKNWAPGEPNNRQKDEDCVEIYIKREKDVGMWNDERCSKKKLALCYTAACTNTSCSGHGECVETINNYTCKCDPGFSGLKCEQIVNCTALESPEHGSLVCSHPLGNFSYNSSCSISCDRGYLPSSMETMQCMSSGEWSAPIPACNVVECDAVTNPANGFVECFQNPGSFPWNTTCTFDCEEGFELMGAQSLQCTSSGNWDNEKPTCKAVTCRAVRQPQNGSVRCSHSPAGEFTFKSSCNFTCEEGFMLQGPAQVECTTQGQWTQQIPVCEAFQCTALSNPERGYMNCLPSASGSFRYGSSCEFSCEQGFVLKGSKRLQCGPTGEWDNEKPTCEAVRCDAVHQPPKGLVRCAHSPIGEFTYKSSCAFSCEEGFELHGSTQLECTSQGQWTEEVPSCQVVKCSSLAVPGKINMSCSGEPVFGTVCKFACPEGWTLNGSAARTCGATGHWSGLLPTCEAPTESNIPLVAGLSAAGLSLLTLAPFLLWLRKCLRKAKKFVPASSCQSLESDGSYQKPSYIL
Chain of human RAR-related Orphan Receptor gamma (RORg), RORC (gene 6097) (P51449 whole entry, looked up, the tested form may be a part): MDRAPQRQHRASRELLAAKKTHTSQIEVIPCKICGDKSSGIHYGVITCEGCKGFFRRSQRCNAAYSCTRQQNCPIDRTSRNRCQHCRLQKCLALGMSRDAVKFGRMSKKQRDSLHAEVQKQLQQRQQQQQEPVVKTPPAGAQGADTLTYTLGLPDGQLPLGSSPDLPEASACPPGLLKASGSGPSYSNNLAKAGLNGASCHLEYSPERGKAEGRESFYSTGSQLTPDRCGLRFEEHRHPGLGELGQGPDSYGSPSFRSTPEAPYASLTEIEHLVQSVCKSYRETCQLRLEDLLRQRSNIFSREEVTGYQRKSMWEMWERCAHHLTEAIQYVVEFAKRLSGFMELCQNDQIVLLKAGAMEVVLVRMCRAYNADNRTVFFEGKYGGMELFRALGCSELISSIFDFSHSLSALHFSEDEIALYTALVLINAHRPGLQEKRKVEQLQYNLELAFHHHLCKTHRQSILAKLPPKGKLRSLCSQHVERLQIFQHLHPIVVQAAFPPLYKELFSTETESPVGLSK
Chain of Retinoic acid receptor RXR-alpha (Homo sapiens) (P19793 whole entry, looked up, the tested form may be a part): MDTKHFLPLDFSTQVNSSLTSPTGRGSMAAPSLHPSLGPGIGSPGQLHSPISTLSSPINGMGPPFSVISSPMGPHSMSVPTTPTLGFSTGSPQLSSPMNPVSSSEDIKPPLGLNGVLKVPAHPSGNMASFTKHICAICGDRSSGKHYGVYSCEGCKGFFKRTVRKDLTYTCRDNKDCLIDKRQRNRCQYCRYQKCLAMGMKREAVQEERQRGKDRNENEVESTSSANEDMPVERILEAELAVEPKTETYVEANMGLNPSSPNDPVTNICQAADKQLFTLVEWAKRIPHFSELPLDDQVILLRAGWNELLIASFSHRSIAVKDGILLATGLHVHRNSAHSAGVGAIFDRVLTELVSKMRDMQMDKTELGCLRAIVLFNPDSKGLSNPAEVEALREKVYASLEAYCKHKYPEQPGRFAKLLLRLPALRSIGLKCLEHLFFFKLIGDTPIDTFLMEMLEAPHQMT
Chain of human Retinoic Acid Receptor gamma (RARg), RARG (gene 5916) (P13631 whole entry, looked up, the tested form may be a part): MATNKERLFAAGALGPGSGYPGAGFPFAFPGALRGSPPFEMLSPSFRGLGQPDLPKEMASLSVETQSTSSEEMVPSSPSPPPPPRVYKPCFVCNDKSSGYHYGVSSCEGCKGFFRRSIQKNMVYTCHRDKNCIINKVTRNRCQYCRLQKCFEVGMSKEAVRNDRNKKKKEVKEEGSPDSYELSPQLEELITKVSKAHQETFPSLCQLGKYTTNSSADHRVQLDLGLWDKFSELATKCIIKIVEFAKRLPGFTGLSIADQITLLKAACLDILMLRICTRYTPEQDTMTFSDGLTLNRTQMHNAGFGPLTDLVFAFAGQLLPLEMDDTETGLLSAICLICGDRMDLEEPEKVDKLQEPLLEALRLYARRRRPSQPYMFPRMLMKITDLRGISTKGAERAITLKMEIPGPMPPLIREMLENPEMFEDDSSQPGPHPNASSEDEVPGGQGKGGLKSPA
Chain of human Retinoid X Receptor beta (RXRb), RXRB (gene 6257) (P28702 whole entry, looked up): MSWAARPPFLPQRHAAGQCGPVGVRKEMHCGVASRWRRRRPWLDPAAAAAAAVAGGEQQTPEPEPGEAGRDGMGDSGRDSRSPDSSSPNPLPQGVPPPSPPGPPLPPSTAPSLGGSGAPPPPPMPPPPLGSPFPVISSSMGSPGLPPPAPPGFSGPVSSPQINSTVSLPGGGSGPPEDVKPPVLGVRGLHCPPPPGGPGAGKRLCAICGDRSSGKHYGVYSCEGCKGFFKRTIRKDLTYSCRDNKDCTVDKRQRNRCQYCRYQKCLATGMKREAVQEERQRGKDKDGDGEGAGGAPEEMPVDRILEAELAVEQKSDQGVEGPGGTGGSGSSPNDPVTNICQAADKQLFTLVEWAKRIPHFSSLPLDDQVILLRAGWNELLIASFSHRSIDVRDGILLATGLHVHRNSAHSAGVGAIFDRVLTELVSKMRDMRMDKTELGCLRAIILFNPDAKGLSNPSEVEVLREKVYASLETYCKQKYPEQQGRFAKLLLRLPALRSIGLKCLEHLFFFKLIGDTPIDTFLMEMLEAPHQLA
Chain of human Vitamin D Receptor (VDR), VDR (gene 7421) (P11473 whole entry, looked up, the tested form may be a part): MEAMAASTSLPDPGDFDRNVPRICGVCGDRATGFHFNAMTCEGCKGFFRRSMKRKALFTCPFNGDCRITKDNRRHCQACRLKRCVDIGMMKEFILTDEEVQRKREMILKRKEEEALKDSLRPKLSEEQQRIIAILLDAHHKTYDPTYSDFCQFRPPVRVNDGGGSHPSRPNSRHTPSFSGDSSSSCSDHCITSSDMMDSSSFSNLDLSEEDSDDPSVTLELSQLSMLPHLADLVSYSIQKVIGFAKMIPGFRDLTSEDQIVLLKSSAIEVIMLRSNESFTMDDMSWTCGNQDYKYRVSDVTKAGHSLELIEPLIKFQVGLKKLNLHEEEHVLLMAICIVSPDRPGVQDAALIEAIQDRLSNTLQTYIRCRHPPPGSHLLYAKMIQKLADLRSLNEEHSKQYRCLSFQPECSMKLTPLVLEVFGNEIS

Consider `CN(C)C(=S)SSC(=S)N(C)C`, for which the outcome in test [1], in test [2], in test [3], in [4], in test [11] and in test [12] was inactive. Besides, in test [18], the result was inactive. For the same compound, the AC50 – broadly, the concentration at which the activity in the assay is half-maximal – in test [5] is 30.5 µM (active); in test [6] it was 9.3 µM (active); in [7] it was 30.9 µM (active); in [8] it was 14.9 µM (active); in test [9] it was 31.7 µM (active); in test [10], 33.6 µM (active). In addition, the half-maximal activity concentration (AC50) was 14.2 µM (active) in test [13]; 16.3 µM (active) in test [14]; 14 µM (active) in [15]; 25.7 µM (active) in test [16]; 8.39 µM (active) in test [17].

`CS/C(C)=N/OC(=O)N(C)SN(C)C(=O)O/N=C(\C)SC`: the call in test [1], in test [2], in test [3], in test [6], in test [13] and in test [18] was inactive. For the same compound, the AC50 in test [5] was 30 µM (active); in [7] it was 29.6 µM (active); in test [19], 29.3 µM (active); in test [8] it was 15.8 µM (active); in [9], 29.7 µM (active); in [10], 35.1 µM (active). In addition, the AC50 in test [12] is 26.5 µM (active); in [14], 11.9 µM (active); in test [15], 19.9 µM (active); in [16] it was 29.6 µM (active); in test [17] it was 28.6 µM (active).

Take `COc1nc(NC(C)C)nc(NC(C)C)n1`: the compound was called inactive in test [1], in test [2], in test [3], in test [20], in test [5] and in test [6]. Also, the outcome in [7], in test [8], in test [9], in [10], in test [11] and in test [12] was inactive. For the same compound, the outcome in test [13], in test [14], in [15], in [16] and in test [17] was inactive. In test [18], the AC50 was 0.148 µM (active).

As for `CCCCOC(=O)c1ccccc1C(=O)OCCCC`, the result in test [1], in test [2], in test [3], in [4], in test [5] and in test [6] was inactive. In addition, the result in test [7], in test [8], in [9], in test [10], in test [11] and in test [12] was inactive. Further, the result in test [13], in [14], in test [15], in test [16], in test [17] and in test [18] was inactive. Moreover, the AC50 in [4] is 64.6 µM (active) and 65.2 µM (active) and 68.9 µM (active); in test [20], 39.6 µM (active) and 35.1 µM (active) and 2.44 µM (active); in test [12] it was 15.2 µM (active).

With `CCOC(=O)CC(SP(=S)(OC)OC)C(=O)OCC` (stereo not given), the call in test [2], in test [3], in test [4], in [5], in test [6] and in test [7] was inactive. Also, the result in test [19], in [9], in [10], in test [11], in test [12] and in [13] was inactive. In addition, the result in test [14], in test [15], in [16], in [17] and in test [18] was inactive. The figures for the AC50 in test [4] and in [8] were 63.4 µM (active) and 20 µM (active), respectively.

With `CCCCNC(=O)n1c(NC(=O)OC)nc2ccccc21`, the compound was called inactive in test [1], in [3], in test [4], in test [5], in test [6] and in test [9]. Further, the result in test [10], in [11], in test [13], in test [15], in test [17] and in [18] was inactive. Moreover, the AC50 in [7] was 10 µM (active); in test [8], 13.7 µM (active); in test [12] it was 8.93 µM (active); in test [14] it was 9.8 µM (active); in test [16] it was 14 µM (active).

Source of the values: PubChem BioAssay (EPA / NIEHS).
